Only some compounds are listed: those with a hit (about 4.6% of all), similar ones and a draw of the others.
HIF-2a inh: blocks HIF-2a reporter activity; AID 624352; 786-0 RCC cells HIF-2a reporter, luciferase luminescence, overnight; inhibition, % at 18.8 µM; 0.72% of 360,000 active;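 active = inhibition of the luminescence signal of 40% or more relative to plate controls, in a single-dose primary screen at 18.75 µM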
Peg3 prom inh: reduces Peg3 promoter-driven luciferase expression in HeLa | HeLa PEG-Prom luciferase reporter, luminescence, overnight | inhibition, % at 20 µM | 1.7% of 360,000 active;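 active = inhibition of at least 50% at 20 µM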
CF NFkB block: blocks PAF-induced NF-kB reporter in cystic fibrosis cells; KKLEB NF-kB-GFP reporter, GFP fluorescence overnight; inhibition, % at 5 µM; 0.86% of 360,000 active; AID 588850;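 active = at least 50% inhibition at 5 µM, scaled per plate between neutral and stimulator controls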;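 also: PAF is a Pseudomonas aeruginosa culture filtrate used as stimulus; plate controls were PAF-stimulated DMSO wells for no effect and unstimulated DMSO wells for full effect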
Mdm2-MdmX inh: human Mdm2/MdmX binding inhibition. O15151+Q00987. SaOS-2 split-luciferase Mdm2/MdmX complementation, luminescence. inhibition, % at 8 µM. 3% of 330,000 active. AID 485346;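 active = inhibition of at least 50% at 8 µM in the primary screen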
ABHD5-PLIN5 inh: inhibitors of human ABHD5-perilipin-5 interaction. Split G. princeps luciferase complementation, luminescence, 4 h. inhibition, % at 4 µM. 0.78% of 360,000 active. Q00G26+Q8WTS1;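 active = inhibition above the mean inhibition across every tested compound plus 3 SD, cut at about 22% in these data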;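 also: 0% = DMSO only wells and the 100% control is not disclosed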
KKLEB cytotox: counter-screen for CF NF-kB inhibitors: cytotoxicity; activity change (cytotoxicity), % at 5 µM; KKLEB CF airway cells viability, ATPlite luminescence, overnight; hits give low values; cells stimulated with P. aeruginosa culture filtrate; 0.36% of 360,000 active; AID 602141;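 active = corrected activity change at or below -50% at 5 µM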
HIF-2a inh conf: confirmation of HIF-2a inhibitors; shares compounds with HIF-2a inh; inhibition, % at 18.8 µM; 56% of 1,800 active; 786-0 RCC cells, HIF-2a luciferase reporter luminescence, overnight;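 active = mean inhibition across four replicates of at least 40 percent at the single tested concentration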
HIF-1a counter: HIF-1a inhibition counter-screen for HIF-2a hits; shares compounds with HIF-2a inh; MiaPaCa-2 HIF-1a luciferase reporter, desferoxamine, overnight; inhibition, % at 18.8 µM; 72% of 1,800 active; AID 651589;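 active = mean inhibition of the reporter signal across four replicates at the single tested dose of 50% or more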
* hit, by the source's call; . = no result given.

SMILES	HIF-2a inh	Peg3 prom inh	CF NFkB block	Mdm2-MdmX inh	ABHD5-PLIN5 inh	KKLEB cytotox	HIF-2a inh conf	HIF-1a counter
CC(C)c1ccc(/C=C/C(=O)NC(=S)NN2CCOCC2)cc1	41*	-68	-24	3	1	15	-15	-14
N#Cc1c(N)n(C2CCCCC2)c2nc3ccccc3nc12	42*	39	17	37	-13	-21	16	77*
C[C@@H]1ON(C)[C@H]2C[C@H]3c4[nH]c5ccc(-c6ccc7c(c6)OCO7)cc5c4CCN3C(=O)[C@@H]12	-20	31	15	.	2	-12	.	.
NC(Cc1ccc(C(F)(F)F)cc1)c1csc(Nc2ncccn2)n1 (stereo not drawn)	-1	8	10	.	1	-15	.	.
Cc1ccc(C(=O)N2CCC2(C)C(=O)NC(C)C)cc1 (stereo not drawn)	13	7	-14	.	-2	-1	.	.
O=C(NCCc1ccc(C(F)(F)F)cc1)C1CCC(=O)N(CCc2cccc(F)c2)C1 (stereo not drawn)	-38	-41	4	25	3	-14	.	.
Cc1cc(Cl)n2c(nc3cc(F)c(F)cc32)c1C#N	95*	110*	89*	.	6	-69*	58*	100*
Cc1nn(C)cc1S(=O)(=O)Nc1ccc2c(c1)OCCO2	41*	22	-15	-11	4	4	45*	56*
CC(=O)c1ccc(NC(=O)c2noc3c2CCC3)cc1	49*	28	-38	14	-1	30	72*	61*
O=C(NCCC1CCCCN1S(=O)(=O)c1ccc(F)cc1)C(=O)NCc1ccncc1 (stereo not drawn)	43*	23	16	-9	-2	-12	-3	31
COc1ccc2cc(CCNC(=O)c3ccc4c(c3)OCO4)c(=O)[nH]c2c1	38*	11	-24	-10	3	-10	-12	3
CC(=O)[C@@]1(O)C(C)CC2C3C=C(C)C4=Cc5c(cnn5-c5ccccc5)C[C@]4(C)C3C(O)C[C@@]21C (stereo partly drawn)	67*	64*	88*	.	-3	9	34	95*
Cc1ccc(-c2csc3nc4cc(C(N)=O)ccc4c(=O)n23)cc1	-25	-6	25	-5	-1	-10	.	.
CCC1(C(=O)OC)CCc2c(cc(OC)c3ccccc23)C1=O (stereo not drawn)	55*	4	26	13	-10	-6	-2	-20
Cc1ccc(S(=O)(=O)NCCSc2nnnn2-c2ccc(C(N)=O)cc2)cc1	23	18	-20	-7	4	-1	.	.
Nc1c(C(=O)N2CCOCC2)sc2nc3c(cc12)CCCC3	46*	36	6	-13	0	-11	47*	32
CCOc1ccc(OCc2cccc(C(=O)N3CCOCC3)c2)cc1	65*	21	15	47	-2	-11	77*	-104
CCC1CCC2(CC1)NNC(=S)NN2	55*	18	22	-2	-14	11	69*	87*
O=C(CNC1=NCCC1)c1ccc(Cl)cc1	16	7	-6	23	0	14	.	.
CCCCC1Cc2[nH][nH]c(=O)c2C(c2ccc(F)cc2)O1 (stereo not drawn)	14	.	.	.	3	.	.	.
O=C(NCc1cc(C(F)(F)F)ccc1Cl)c1cccc2c1C(=O)c1ccc(N3CCC(N4CCCCC4)CC3)cc1S2(=O)=O	92*	99*	-15	.	13	-14	-4	100*
COc1ccccc1N(Cc1cc(=O)[nH]c2ccccc12)C(=O)c1ccccc1	67*	15	-19	9	-11	13	-4	2
Cc1ccc(S(=O)(=O)Nc2nc(-c3ccccc3)cs2)cc1	13	17	8	6	2	-17	.	.
CCN(CC)CCN1CCN(c2cncc(-c3cccc(N)c3)n2)CC1	7	3	25	.	-3	-3	.	.
CCOC(=O)c1cccc(NC(=O)/C=C/c2ccc3c(c2)OCO3)c1	47*	-98	-11	2	4	-2	69*	38
SMILES	HIF-2a inh	Peg3 prom inh	CF NFkB block	Mdm2-MdmX inh	ABHD5-PLIN5 inh	KKLEB cytotox	HIF-2a inh conf	HIF-1a counter
CSc1nc(N)c2cn[nH]c2n1	3	1	7	.	7	9	.	.
CCOc1ccc(CCNC(=O)c2ccc3ccccc3n2)cc1OCC	-138	-115	-29	6	-1	0	.	.
CCOC(=O)C1=C(c2ccccc2)NC(=O)NC1c1ccc(O)c(OCC)c1 (stereo not drawn)	2	13	16	12	-3	6	.	.
O=C(c1cccs1)N1CCN=C1SCc1ccc(F)cc1	52*	-2	-8	15	-5	1	-32	18
COc1ccc(-c2csc(NC(=O)Cc3ccccc3)n2)cc1OC	-54	-31	4	25	-5	0	.	.
COc1ccc(C2c3ccc(O)cc3Oc3ncn(Cc4ccccc4)c(=N)c32)cc1OC (stereo not drawn)	58*	22	8	18	6	0	9	51*
Cc1ccc(C)c(NC(=O)COC(=O)c2ccc(S(=O)(=O)N3CCCC3)cc2)c1	7	12	-14	.	6	0	.	.
CCOc1ccc(OCc2cccc(C(=O)N/N=C/c3cccnc3)c2)cc1	71*	-71	-7	-22	-14	1	90*	-53
Cc1cc(C)n(-c2ncc(C#N)cn2)n1	49*	-1	1	14	3	14	4	-3
Cc1cnc(-c2nc3ccccc3n2C(C(=O)Nc2c(C)cccc2C)C2CC2)cn1 (stereo not drawn)	6	.	.	.	1	.	.	.
CCOC(=O)c1cc(-c2csc(Nc3c(C)cc(C)cc3C)n2)on1	57*	13	16	13	2	-5	19	16
COc1ccc(C(=O)/C=C/C(=O)N(Cc2ccccc2)C(C(=O)NC2CCCCC2)c2ccncc2)c(O)c1 (stereo not drawn)	40*	15	15	22	-1	-14	5	48
CCC(C(=O)N1CCC(N2CCCCC2)CC1)n1nc(C)c2sc3ccccc3c2c1=O (stereo not drawn)	6	-14	-4	22	2	4	.	.
COc1ccc2cc(CNCCOCCOCCNCc3ccc4cc(OC)ccc4c3)ccc2c1	88*	109*	31	.	5	-31	5	27
